These results are taken from PubChem BioAssay AID1851 (National Center for Advancing Translational Sciences (NCATS), 2009).

Hit rate of the full screen: of about 16,000 compounds, about 5,700 (36%) were called active. Not shown: some 24% with an inconclusive outcome. Calls come from the whole dose curve; as a rule, active = well fitted curve in the direction sought with a large enough effect; inconclusive = small, poorly fitted or top-dose-only effect, or effect the other way; inactive = no such curve, though single readings can be large or run the other way. The list shows a part of the results.
% is set by controls: 0 for no effect and ±100 for the full control effect.

This experiment deals with Cytochrome P450 1A2 (Homo sapiens) (UniProt P05177). Briefly: Cytochrome panel assay with activity outcomes. As to conditions: recombinant CYP, pro-luciferin dealkylation, luminescence, p450-cyp1a2; series mostly up to 57.1 µM.
Chain of Cytochrome P450 1A2 (Homo sapiens) (P05177 whole entry, looked up): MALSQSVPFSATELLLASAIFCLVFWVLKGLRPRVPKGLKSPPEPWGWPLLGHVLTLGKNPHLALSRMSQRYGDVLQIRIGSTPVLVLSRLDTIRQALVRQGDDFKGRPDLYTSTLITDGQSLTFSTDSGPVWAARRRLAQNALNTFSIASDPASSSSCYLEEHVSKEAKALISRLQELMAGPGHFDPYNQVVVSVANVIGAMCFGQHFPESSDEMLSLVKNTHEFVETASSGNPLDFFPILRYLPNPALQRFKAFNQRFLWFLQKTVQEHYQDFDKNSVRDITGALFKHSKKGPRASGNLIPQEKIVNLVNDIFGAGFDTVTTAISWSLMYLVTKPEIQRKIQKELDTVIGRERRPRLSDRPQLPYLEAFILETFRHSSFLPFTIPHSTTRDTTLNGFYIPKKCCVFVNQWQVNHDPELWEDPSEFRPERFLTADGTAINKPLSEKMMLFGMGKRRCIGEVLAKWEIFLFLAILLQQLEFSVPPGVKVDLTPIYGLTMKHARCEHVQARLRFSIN
In the case of `COc1ccc2cc1Oc1ccc(cc1)C[C@@H]1c3c(cc(OC)c4c3Oc3cc5c(cc3O4)CCN[C@H]5C2)CCN1C`, the activity, negative = inhibition was -14.6% [at 11.4 µM] (inactive). Consider `CCOc1ccc(OCC)c(-c2c(=O)n(OCc3ccc(C(C)(C)C)cc3)c3ccccc3[n+]2[O-])c1`, for which the AC50 (commonly the midpoint of the concentration-response curve, whichever way the signal moves) was “inactive”. On to `Nc1ccc(Nc2ccccc2)cc1`, for which the AC50 was 12.6 µM (active). Still for that read-out and setting: as for `CCc1c(C(C)O)oc2ccc3c(C)cc(=O)oc3c12` (configuration not stated), the figure is 0.282 µM (active). For the compound `CCCn1nc(C(=O)NCC(C)(C)N2CCOCC2)c2ccccc2c1=O`, the AC50 entry is “inactive”. For `C#CCCCO/N=C1/C[C@@H](O)[C@@H](O)[C@@H]2[C@@H]3C(=O)N(CC)C(=O)[C@H]3CC[C@H]12`, the activity, negative = inhibition was -27.8% [at 11.4 µM] (inactive).

`CC(C)C[C@H]1C(=O)N2CCC[C@@H]2[C@]2(O)O[C@](NC(=O)[C@@H]3C=C4c5cccc6[nH]c(Br)c(c56)C[C@H]4N(C)C3)(C(C)C)C(=O)N12`: the AC50 entry was “inactive”. Same read-out and setting: as for `O=C(c1csnn1)N1CCC2(CCCN(c3ccc(-c4ccccc4)cc3)C2)CC1`, the entry is “inactive”; as for `CCOc1cc(/C=N/n2cnnc2)c(Br)cc1O`, 10 µM (active). As to `CCOC(=O)Cc1cc(=O)n2[nH]c(C)c(-c3ccccc3)c2n1`, the AC50 was 12.6 µM (active). As for `CC1=c2c(oc3cc(O)c(Nc4c(C)cc(O)cc4O)c(C)c23)=CC(=O)C1=Nc1c(C)cc(O)cc1O`, the AC50 is 3.16 µM (active).

In the case of `Cc1ccccc1-c1cc(-c2ccccc2O)on1`, the concentration at half-maximal activity (AC50) was 2.51 µM (active).

On to `O=C1C(Cc2ccccc2)C(c2ccccc2)N1c1ccccc1` (configuration not stated), for which the half-maximal activity concentration (AC50) was 5.01 µM (active). With `CCON=C1C(C)(C)C(C)(C)C(C)(C)C1(C)C`, the activity, negative = inhibition was -12% [at 11.4 µM] (inactive). As for `C[C@@H](C(=O)Nc1ccc2ccccc2c1)[C@@H]1C[C@@]1(C)[C@@H](N)c1ccccc1`, the concentration at half-maximal activity (AC50) was 15.8 µM (active). On the same count and under the same terms, as for `O=C(c1ccco1)N1CCC2(CC1)CCN(c1ccc(-c3ccccc3)cc1)CC2`, the entry is “inactive”.

With `Cc1c(Cl)c([N+](=O)[O-])nn1CC(=O)Nc1c(C)n(C)n(-c2ccccc2)c1=O`, the AC50 result is “inactive”. The same measure, in the same setting: as for `Cc1nn(-c2ccccc2)c(C)c1/C=N/NC(=O)c1cc(-c2ccc(Cl)s2)[nH]n1`, the figure is 14.1 µM (active); as for `C/C(Cl)=C\Cn1c(N2CCCC2)nc2c1c(=O)[nH]c(=O)n2C`, 14.1 µM (active). The same measure, in the same setting: as for `Cc1noc(C)c1C(=O)N1CCC[C@@]2(CCN(Cc3cc(C(F)(F)F)cc(C(F)(F)F)c3)C2)C1`, the entry is “inactive”; as for `CC1CN(C(NC(=O)C(C)(C)C)C(Cl)(Cl)Cl)CC(C)O1` (configuration not stated), “inactive”; as for `O=C(c1cnccn1)N1CCC2(CCCN(c3ccccc3)C2)CC1`, “inactive”.

Regarding `O=C(c1ccccc1)c1nn(-c2ccccc2)c(=O)cc1C(F)(F)F`, the AC50 is 0.501 µM (active).

Turning to `Cc1nc(Sc2ccccc2)c(C#N)cc1-c1ccccc1`, the half-maximal activity concentration (AC50) was 1.26 µM (active).

As to `Oc1c([C@H](Nc2ccccn2)c2ccccc2)ccc2cccnc12`, the activity, negative = inhibition was -21.9% [at 2.29 µM] (inactive). Regarding `Nc1nc(-c2ccccc2)cc(-c2ccccc2O)n1`, the half-maximal activity concentration (AC50) is 0.631 µM (active).

Take `O=C1CCCN1CC(CN1CCOCC1)Sc1nnnn1-c1ccccc1` (configuration not stated): the AC50 entry was “inactive”. The same measure, in the same setting: as for `CCCC[C@H](CC)CN1CN(C[C@@H](CC)CCCC)CC(C)(N)C1`, the entry is “inactive”; as for `O=C(COc1ccc2ccccc2c1Br)NNC(=O)Nc1ccccc1`, 5.62 µM (active); as for `COC(=O)CCC(=O)NNC(=O)CCCOc1ccc(Cl)cc1Cl`, 12.6 µM (active). With `CC(C)CO/N=C1/C[C@@H](O)[C@@H](O)[C@@H]2[C@@H]3C(=O)N(Cc4ccc5c(c4)OCO5)C(=O)[C@H]3CC[C@@H]12`, the activity, negative = inhibition was -7.54% [at 11.4 µM] (inactive).

Regarding `O=C(O)c1cccc(CN2CCCCC2)c1`, the activity, negative = inhibition is -16.7% [at 11.4 µM] (inactive). As to `Cc1noc(C)c1-c1ccc2ncnc(NCc3ccccc3)c2c1`, the AC50 is 3.16 µM (active). As to `CO/N=C\[C@@H](C)[C@H](OCc1ccccc1)C(C)C`, the activity, negative = inhibition was -4.31% [at 11.4 µM] (inactive). On the same count and under the same terms, as for `O=C(O)c1cc(=O)c2c(OCC(O)COc3cccc4oc(C(=O)O)cc(=O)c34)cccc2o1`, the figure is 3.24% [at 25.6 µM] (inactive). Regarding `CCOC(=O)Cn1c(-c2ccccc2)nc2ccccc2c1=O`, the concentration at half-maximal activity (AC50) was 0.447 µM (active). On the same count and under the same terms, as for `O=C(NCC1CCCO1)C(c1cccnc1)N(C(=O)Cc1cccs1)c1cccnc1` (configuration not stated), the entry is “inactive”; as for `CC1=NN(c2ccccc2)C(=O)/C1=C\c1c(C)[nH]n(-c2ccccc2)c1=O`, “inactive”; as for `COC(=O)N1CCC2(CC1)CCN(c1ncccn1)CC2`, “inactive”.

As for `C=CCn1cc(/C=N\NC(=O)c2cc3c(ccc4ccccc43)o2)c2ccccc21`, the AC50 is 1 µM (active).

As to `O=C(OC[C@@H](O)CO)c1ccccc1Nc1ccnc2cc(Cl)ccc12`, the half-maximal activity concentration (AC50) is 5.01 µM (active). Same read-out and setting: as for `CN1CC(c2ccccc2)C2(COc3ccccc3C2=O)C12C(=O)Nc1ccccc12` (configuration not stated), the entry is “inactive”; as for `CC(=O)N1CCC2(CCCN(c3ccccn3)C2)CC1`, “inactive”; as for `Cc1ccc(-n2c(=O)c3sccc3n(CC(=O)NCc3ccco3)c2=O)cc1F`, “inactive”. The same measure, in the same setting: as for `O=C(NNc1nc2ccccc2s1)C1CC1`, the figure is 20 µM (active). Same read-out and setting: as for `Nc1c(S(=O)(=O)O)cc(Nc2cccc(S(N)(=O)=O)c2)c2c1C(=O)c1ccccc1C2=O`, the figure is 3.98 µM (active).

On to `C=CCn1c(COc2ccccc2)nnc1SCC(=O)N/N=C/c1ccc(C)cc1`, for which the concentration at half-maximal activity (AC50) was 3.55 µM (active). On the same count and under the same terms, as for `O=C(Nc1cccc(C(F)(F)F)c1)c1ccc(Cn2cc(Br)cn2)o1`, the figure is 2 µM (active). As to `N#C[C@@H](N=Nc1ccccc1C(=O)O)C(N)=O`, the activity, negative = inhibition was -8.23% [at 11.4 µM] (inactive). As for `c1c[nH]c(CN2CCOCC2)n1`, the activity, negative = inhibition is 6.41% [at 11.4 µM] (inactive). `O=CN1CCN(C[C@H](O)CN2CCCCC2)CC1`: the activity, negative = inhibition was -17.6% [at 2.29 µM] (inactive). For the compound `Nc1nc(SCC(=O)Nc2ccccc2Sc2ccc(Cl)cc2)n[nH]1`, the AC50 result is “inactive”. Turning to `CC1(C)O[C@@H]2C[C@H]3[C@H]4C[C@H](F)C5=CC(=O)CC[C@]5(C)[C@@H]4[C@H](O)C[C@]3(C)[C@]2(C(=O)CO)O1`, the activity, negative = inhibition was -7.21% [at 25.6 µM] (inactive). Take `CCOc1ccc(OCC)c(-c2c(=O)n(OCc3ccccc3C(=O)OC)c3ccccc3[n+]2[O-])c1`: the AC50 entry was “inactive”. The same measure, in the same setting: as for `CCCCn1nc2cc(C(=O)NCC3CC3)ccc2c1OCC`, the entry is “inactive”; as for `COc1ccc(CNc2ccnc(-c3cccc(NS(C)(=O)=O)c3)n2)c(OC)c1`, 15.8 µM (active); as for `O=C(Nc1cccnc1)c1ccc(COc2cc(Cl)ccc2Cl)o1`, 0.794 µM (active). The same measure, in the same setting: as for `Cc1ccc(OCCNC(=O)c2cncc(Br)c2)cc1C`, the figure is 14.1 µM (active); as for `Nc1ncnc2c1ncn2[C@@H]1O[C@@H](C(=O)NC2CC2)[C@H](O)[C@@H]1O`, “inactive”. Still for that read-out and setting: as for `Nc1ccccc1Nc1ccccc1`, the figure is 25.1 µM (active).

Turning to `Cc1c(C(=O)N/N=C/c2ccccc2)sc(=S)n1C`, the AC50 was 0.891 µM (active). Regarding `O=C(NC(=S)Nc1cccc(Cl)c1N1CCCCC1)c1ccco1`, the AC50 is 12.6 µM (active). Same read-out and setting: as for `CN1CCC(=C2c3ccccc3Sc3ccccc32)CC1`, the entry is “inactive”; as for `Cc1ccc(C(=O)NNC(=O)C2CCCN(c3ncccn3)C2)cc1` (configuration not stated), “inactive”; as for `COC(=O)[C@@H]1C[C@H]1[C@@H](NC(=O)c1cc(C)on1)c1ccccc1`, 20 µM (active).

Take `CCCCC[C@H](CC(=O)NO)C(=O)N[C@@H](C(=O)N1CCC[C@H]1CO)C(C)C`: the AC50 entry was “inactive”.

In the case of `O=C(O)c1cc2ccccc2c(Cc2cc3ccccc3c(C(=O)O)c2O)c1O` (tested in a mixture with another compound), the AC50 entry was “inactive”. In the case of `CCCS(=O)(=O)N1CCCC(C(=O)NCCCOC(C)C)C1` (configuration not stated), the AC50 entry was “inactive”. Same read-out and setting: as for `COc1ccc(NC(=O)N2CCCC3(CCN(S(C)(=O)=O)CC3)C2)cc1`, the entry is “inactive”; as for `Cc1cc(N)c2ccccc2[n+]1CCCCCCCCCC[n+]1c(C)cc(N)c2ccccc21`, “inactive”; as for `COC(=O)[C@@H]1C[C@H]1[C@@H](NC(=O)c1cccnc1)c1ccccc1`, 12.6 µM (active). Same read-out and setting: as for `COCCN1C(=O)c2ccccc2C(C(=O)Nc2ccc3c(c2)OCCO3)C1c1ccc(F)cc1` (configuration not stated), the entry is “inactive”; as for `C#CCn1c(=O)c2c(ncn2C)n(C)c1=O`, “inactive”; as for `CCCSc1nnc2n(N)c(=O)c3ccccc3n12`, 4.47 µM (active).

As for `COc1cc(/C=N/NC(=O)c2cccc([N+](=O)[O-])c2)ccc1OCc1ccc(C)cc1`, the AC50 entry was “inactive”. `O=c1ccn([C@@H]2O[C@@H](COP(=O)(O)OP(=O)(O)O)[C@H](O)[C@@H]2O)c(=O)[nH]1`: the AC50 result is “inactive”. In the case of `Cc1cnc(CNc2ncncc2-c2c(C)noc2C)cn1`, the AC50 result was “inactive”.

Take `COc1ccc(O[C@H]2C=C[C@@H](c3ccccc3)O[C@H]2CO/N=C\C[C@@H]2C=C[C@H](OC(C)=O)[C@H](COC(C)=O)O2)cc1`: the activity, negative = inhibition is 1.58% [at 11.4 µM] (inactive).

Turning to `CCCCCc1nc2c(C#N)c(-c3ccc(Cl)cc3)ccn2n1`, the AC50 is 8.91 µM (active). On the same count and under the same terms, as for `Oc1c(Br)cc(Br)cc1CN(Cc1cc(Br)cc(Br)c1O)C1CCCCC1`, the figure is 3.16 µM (active); as for `CC1(C)Cc2c(ccc3ccccc23)C(=O)N1`, 3.55 µM (active). On the same count and under the same terms, as for `Cc1nc2cnc(Oc3cccc(Cl)c3)nc2n(C2CC2)c1=O`, the figure is 6.31 µM (active); as for `C(=N\N(c1ccccc1)c1ccccc1)/c1ccc2c(c1)OCO2`, 2 µM (active); as for `COC(=O)C1=C(C)N=C2SC(C)C(=O)N2C1/C=C/c1ccccc1` (configuration not stated), “inactive”. Turning to `CCCCNC(=O)NS(=O)(=O)c1ccc(C)cc1`, the activity, negative = inhibition was -9.95% [at 25.6 µM] (inactive).

On to `CN1C[C@H](c2ccccc2)C(O)([C@]2(c3ccccc3)CN(C)C[C@@H](c3ccccc3)C2=O)[C@H](c2ccccc2)C1` (some centres not stated), for which the activity, negative = inhibition was -5.45% [at 11.4 µM] (inactive). Consider `CC(C)(C)n1ncc2c(=O)n(CC(=O)NCc3ccccc3Cl)cnc21`, for which the AC50 entry is “inactive”. The same measure, in the same setting: as for `Cc1sc(=NC(=O)c2ccco2)n(C)c1-c1ccc(F)cc1`, the figure is 8.91 µM (active); as for `O=C(NNC(=O)c1sc2ccccc2c1Cl)Nc1ccc(Cl)cc1`, 0.501 µM (active); as for `CN(C)c1ccc(-c2cncnc2NCCc2cnc[nH]2)cc1`, 1.26 µM (active). Same read-out and setting: as for `c1ccc(/C(=N/Nc2nc3ccccc3s2)c2ccccn2)cc1`, the figure is 3.16 µM (active); as for `O=C(CSc1nc2ccccc2s1)Nc1nccs1`, 2.24 µM (active); as for `O=C(NCc1ccccc1Cl)C1CCN(S(=O)(=O)N2CCC3(CC2)OCCO3)CC1`, “inactive”. Take `CCc1nc(N[C@H](C(=O)O)C(C)CC)c2oc3ccccc3c2n1` (some centres not stated): the AC50 entry was “inactive”. On the same count and under the same terms, as for `O=C(Nc1cccc(F)c1)N1CCCC2(CCN(C(=O)c3cnccn3)CC2)C1`, the entry is “inactive”; as for `CSc1c(-c2ccccc2)nc2ccc(Cl)cc2c1C(=O)O`, “inactive”; as for `CCCC(=O)Nc1nc2nc(-c3ccccc3)cc(-c3ccccc3)n2n1`, 2.51 µM (active).
